# Sampled rows, rich in hits. Any-hit rate of the full collection: about 7.9%.
# KB-V1 MDR tox = KB-V1 MDR subline cytotoxicity; 3.4% of 400,000 active; KB-V1 MDR cells viability, CellTiter-Glo, 72 h; Potency, µM (highest dose often 46.1 µM), usual class: cytotoxic; AID 1347076; note: nearly all actives have a fitted effect of over 60% in size
#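 qHTS viability screen in drug-selected KB-V1 MDR cells: 72 h compound treatment at 37 degrees C, ATP luminescence end point.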
# SW480 rerep = inducers of DNA re-replication in SW480 colon cancer cells; SW480 DNA re-replication, Hoechst DNA content imaging, 48 h; Potency, µM (titrated, usually from 46.1 µM), hits mostly activators; 1.8% of 340,000 active; AID 624297; note: nearly all actives have a fitted effect of over 55% in size
#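 SW480 cells exposed to compounds for 48 hr at 37 C, 5% CO2, then Hoechst-stained 40 min. Nuclear DNA content imaged by fluorescence scanning (405 nm excitation, 500-530 nm emission); re-replication scored as increased high-intensity nuclei.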
# KB-3-1 cytotox = KB-3-1 parental cell cytotoxicity; KB-3-1 viability, CellTiter-Glo ATP luminescence, 72 h; Potency, µM (highest dose often 46.1 µM), usual class: cytotoxic; 1.4% of 400,000 active; note: nearly all actives have a fitted effect of over 60% in size
#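 72 h, 37 °C compound treatment of KB-3-1 parental cells; CellTiter-Glo added, 10 min, luminescence read. Data corrected against DMSO-only plates and normalized before curve fitting.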
# MCF10A rerep = inducers of DNA re-replication in MCF 10A breast cells; MCF 10A DNA re-replication, Hoechst nuclear intensity, 48 h; Potency, µM (series often up to 46.1 µM), actives largely listed as activators; 2.9% of 350,000 active; AID 624296; note: nearly all actives have a fitted effect of over 50% in size
# HT1080 IDH1KD tx = toxicity to HT-1080 IDH1 knockdown cells (counter line) | 2% of 360,000 active | HT-1080 IDH1 knockdown viability, ATP luminescence, 48 h | Potency, µM (doses to about 46.1 µM), actives largely listed as cytotoxic | AID 686971
#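 % activity derives from luminescence (CellTiter-Glo), normalised to DMSO and no-cell wells. HT-1080-IDH1KD cells, 750/well, had 48 h compound exposure at 37 °C.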
# HT1080-NT tox = kills 2HG-producing HT-1080-NT fibrosarcoma cells; HT-1080-NT fibrosarcoma viability, CellTiter-Glo ATP luminescence, 48 h; Potency, µM (highest dose often 46.1 µM), most hits filed as cytotoxic; 1.6% of 360,000 active; AID 686970;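 note: NT is the 2HG producing partner of a matched IDH1 knockdown line; nearly all actives have a fitted effect of over 55% in size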
#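 Luminescent CellTiter-Glo readout after 48 hours of compound exposure at 37 degrees C defined viability of HT-1080-NT cells. Activity was normalized to DMSO wells and cell-free media wells; concentration-response curves were fitted and assigned curve classes.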
# Numbers stand for hits; i = inactive; ? = inconclusive; nt = not tested or not shown; ! = not active in a repeat; [ ] = another dose, or the depositor's remark. Calls come from the whole dose curve; as a rule, active = well fitted curve in the direction sought with a large enough effect; inconclusive = small, poorly fitted or top-dose-only effect, or another doubt; inactive = no such curve, though single readings can be large; an effect the other way counts as inactive or inconclusive.
SMILES,KB-V1 MDR tox,SW480 rerep,KB-3-1 cytotox,MCF10A rerep,HT1080 IDH1KD tx,HT1080-NT tox
O=C(COC(=O)c1ccc(Br)c(S(=O)(=O)N2CCOCC2)c1)NC1CC1,i,i,i,i,i,i
CC(C)Sc1nc2sc3c(c2c2nnc(SCC(=O)NCc4ccco4)n12)CCCC3,18µM,i,i,?,i,i
O=C(N/N=C/c1ccc(O)cc1O)/C(=C/c1ccccc1)CCO,?,?,i,18µM,?,?
CSCC[C@H](NC(=O)[C@H]1N2C(=O)c3ccccc3C2SC1(C)C)C(=O)NCc1ccncc1 (stereo partly specified),i,i,i,i,i,i
COc1cccc(C(=O)Cn2c(=N)n(C)c3ccccc32)c1,i,i,10.3µM,i,?,?
Cc1nn(C)c(C)c1S(=O)(=O)N(CC(=O)NCCCOC(C)C)c1ccc(C(C)C)cc1,4.6µM,i,i,i,i,i
COc1ccccc1CNC(=O)CN1C(=O)COc2ccc(S(=O)(=O)N3CCCCC3)cc21,i,i,i,i,i,i
N#CCCN(C(=O)CCl)c1cccc(Cl)c1,?,2.59µM,20.6µM,?,23.1µM,?
CN(C)CCP(=O)(c1ccccc1)c1ccccc1,i,i,i,?,i,i
COC(=O)C1=CN(c2ccc(Oc3ccccc3)cc2)C(N)=C(C#N)C1c1ccc(-c2ccccc2)cc1 (stereo unspecified),i,nt,i,nt,i,i
CCOc1nc(OCC)c2[nH]c(C(=O)O)c(Br)c2n1,i,i,i,i,i,i
O=C(CSc1ccc(-c2cccs2)nn1)Nc1ccccc1,12µM,i,i,i,i,i
Cc1ccc(-c2nnc(Sc3nc4ccccc4o3)c3ccccc23)cc1,i,?,i,8.2µM,11µM,?
Cc1ccc(C(=O)NCc2ccc(N3CCN(C)CC3)cc2)cc1C,?,i,i,1.6µM,i,i
COc1cc(NCCCC(C)N)c2ncccc2c1 (stereo unspecified),i,?,?,i,21µM,21µM
COc1ccc(-c2oc3ccc(-c4ccc(OC)nc4)cc3c2-c2ccc(OC)cc2)cc1,i,?,i,6.51µM,i,i
CCOc1ccc(N(C(=O)c2snc(C(N)=O)c2N)C(CC)C(=O)NC2CCCC2)cc1 (stereo unspecified),i,23.1µM,i,i,i,i
COc1ccc2sc3c(=O)[nH]c4ccccc4c3c2c1,?,i,?,?,i,i
CN(C)c1ccc(/C=N/NC(=O)C2COc3ccccc3O2)o1 (stereo unspecified),i,i,i,i,i,?
O=C(Nc1ccc(S(=O)(=O)N2CCCC2)cc1)c1ccc([N+](=O)[O-])cc1,i,i,i,i,i,i
COc1cccc(C(O)c2nc(-c3cccc(C(C)C)c3)cs2)c1 (stereo unspecified),i,nt,i,nt,?,i
CC[n+]1c(/C=C/N(C)c2ccccc2)oc2ccc(F)cc21,i,?,5.8µM,?,?,?
CCCn1c(=N)c(S(=O)(=O)c2ccccc2)cc2c(=O)n3ccccc3nc21,i,i,i,18µM,i,i
CCCn1c(C(O)c2ccc3c(c2)OCO3)nc2ccccc21 (stereo unspecified),i,15µM,i,?,i[9.24 µM],i
COc1cc(/C=N/NC(=O)/C(=C/c2ccccc2)CCO)ccc1O,i,?,i,i,i,i
SMILES,KB-V1 MDR tox,SW480 rerep,KB-3-1 cytotox,MCF10A rerep,HT1080 IDH1KD tx,HT1080-NT tox
Cn1c(=O)c2c(nc(N3CCOCC3)n2Cc2cccc(Br)c2)n(C)c1=O,?,nt,i,nt,nt,nt
Cc1ccc(CN(Cc2cccnc2)C(=O)CN2C(=O)COc3ccccc32)o1,i,i,i,i,i,i
Cc1ccc(C)c(N2CCN(C(=O)CCS(=O)(=O)c3ccc4c(c3)oc(=O)n4C)CC2)c1,6.5µM!,i,?,i,i,i
Cc1ccc(/C=C/C(=O)c2ccccc(=O)c2O)c(C)c1,8.2µM,?,16µM,?,18µM,21µM
Cc1cccc(NC(=O)CN2C(=O)S/C(=C\c3ccc(-c4cccc(C(=O)O)c4C)o3)C2=O)c1,i,?,i,23µM,i,i
CCOC(=O)CSc1c(-c2ccc(Cl)cc2)[nH]c2ccccc12,i,i,i,?,i,?
COc1cc2c(cc1OC)CN(C(=O)CCOc1ccccc1C)CC2,16.4µM,?,?,?,?,?
Cc1csc(SCC(=O)c2cc(C)n(Cc3cccs3)c2C)n1,?,i,?,i,?,i
COc1ccc(C(NC(=O)C(C)C)c2c(O)ccc3ccccc23)cc1 (stereo unspecified),i,?,?,18.4µM,?,?

# Screening results deposited in PubChem by National Center for Advancing Translational Sciences (NCATS).
